From PMC7862700, “An all-to-all approach to the identification of sequence-specific readers for epigenetic DNA modifications on cytosine”

Legend:
Experiment in all cases: DAPPL (digital affinity profiling via proximity ligation, sequencing); 10 mM Tris-HCl pH 7.5, 50 mM NaCl, 1 mM DTT, 4% glycerol, room temperature, 30 min; GST-TFs on glutathione beads, 16-mer random dsDNA library, 0.1% formaldehyde crosslink after washing; high values mean tight binding
Conditions in all cases: protein: recombinant; tags: N-terminal GST; dsDNA, one strand shown
[1] = biological target: T1, FLI1 (Homo sapiens, UniProt Q01543 1-452)
T1 sequence: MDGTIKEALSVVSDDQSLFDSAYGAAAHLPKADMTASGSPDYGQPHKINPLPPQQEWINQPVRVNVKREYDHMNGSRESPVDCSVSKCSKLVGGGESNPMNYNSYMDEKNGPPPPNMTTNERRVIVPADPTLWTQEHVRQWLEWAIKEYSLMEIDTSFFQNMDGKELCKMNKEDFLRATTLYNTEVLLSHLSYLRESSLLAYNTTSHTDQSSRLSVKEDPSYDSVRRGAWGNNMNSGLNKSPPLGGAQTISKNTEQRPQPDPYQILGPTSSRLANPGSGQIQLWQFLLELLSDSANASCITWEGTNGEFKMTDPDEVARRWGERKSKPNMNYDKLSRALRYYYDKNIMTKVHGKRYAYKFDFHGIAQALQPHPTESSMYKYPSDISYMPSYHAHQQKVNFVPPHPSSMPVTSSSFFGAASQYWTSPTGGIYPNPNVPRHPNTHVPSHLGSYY
In short: (§1)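 Yeast served to express human transcription factors as GST fusions, which were then captured on glutathione beads and labelled with DNA barcodes. Pooled with a tag-only sample, they were incubated with 200 nmole of a 16-mer random double-stranded DNA library for 30 min at room temperature in Tris/NaCl/DTT/glycerol buffer, washed, crosslinked with 0.1% formaldehyde, ligated by proximity, amplified by PCR and sequenced. Dividing each hexamer's read frequency for a factor by its frequency for the tag-only sample gives the binding signal.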

[2] = biological target: T2, ELK1 (Homo sapiens, UniProt P19419 1-428)
T2 sequence: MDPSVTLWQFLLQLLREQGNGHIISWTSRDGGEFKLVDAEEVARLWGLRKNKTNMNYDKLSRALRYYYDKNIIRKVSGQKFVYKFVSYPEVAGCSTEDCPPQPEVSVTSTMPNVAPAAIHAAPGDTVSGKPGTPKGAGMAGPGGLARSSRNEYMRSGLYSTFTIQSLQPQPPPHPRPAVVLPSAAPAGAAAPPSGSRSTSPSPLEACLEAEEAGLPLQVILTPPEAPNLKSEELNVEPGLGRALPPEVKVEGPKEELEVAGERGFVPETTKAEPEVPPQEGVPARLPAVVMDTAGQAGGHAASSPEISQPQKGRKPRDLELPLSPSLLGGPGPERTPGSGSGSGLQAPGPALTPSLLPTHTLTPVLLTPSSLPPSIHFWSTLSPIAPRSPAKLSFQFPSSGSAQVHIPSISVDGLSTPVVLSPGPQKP
In short: as §1

[3] = biological target: T3, GABPA (Homo sapiens, UniProt Q06546 1-454)
T3 sequence: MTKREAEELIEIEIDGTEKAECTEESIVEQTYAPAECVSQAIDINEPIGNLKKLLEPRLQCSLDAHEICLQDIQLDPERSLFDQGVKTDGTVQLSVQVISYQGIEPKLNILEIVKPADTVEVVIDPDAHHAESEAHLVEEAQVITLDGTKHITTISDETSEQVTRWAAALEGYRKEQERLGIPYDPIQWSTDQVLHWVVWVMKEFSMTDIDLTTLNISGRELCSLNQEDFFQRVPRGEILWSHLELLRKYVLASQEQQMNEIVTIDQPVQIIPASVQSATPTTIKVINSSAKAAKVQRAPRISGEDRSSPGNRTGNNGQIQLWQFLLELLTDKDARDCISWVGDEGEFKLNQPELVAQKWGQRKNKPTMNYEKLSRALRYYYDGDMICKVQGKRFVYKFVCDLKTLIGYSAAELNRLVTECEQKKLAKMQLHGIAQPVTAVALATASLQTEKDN
In short: as §1

[4] = biological target: T4, ERG (Homo sapiens, UniProt P11308 1-479)
T4 sequence: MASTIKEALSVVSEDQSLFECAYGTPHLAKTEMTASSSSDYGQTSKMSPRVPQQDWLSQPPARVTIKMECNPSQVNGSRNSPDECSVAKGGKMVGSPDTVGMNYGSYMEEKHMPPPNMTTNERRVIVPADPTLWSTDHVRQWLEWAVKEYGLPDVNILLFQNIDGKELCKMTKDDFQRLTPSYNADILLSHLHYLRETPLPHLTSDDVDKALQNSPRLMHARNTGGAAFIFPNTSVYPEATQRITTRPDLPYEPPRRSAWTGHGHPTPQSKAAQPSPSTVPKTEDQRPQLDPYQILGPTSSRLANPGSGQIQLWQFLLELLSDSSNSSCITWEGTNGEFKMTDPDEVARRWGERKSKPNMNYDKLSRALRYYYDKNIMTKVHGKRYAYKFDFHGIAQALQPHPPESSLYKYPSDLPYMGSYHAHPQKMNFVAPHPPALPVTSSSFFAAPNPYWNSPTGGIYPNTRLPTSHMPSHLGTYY
In short: as §1

[5] = biological target: ELF1 (Homo sapiens, UniProt P32519 1-619)
In short: as §1

[6] = biological target: T5, EHF (Homo sapiens, UniProt Q9NZC4 1-300)
T5 sequence: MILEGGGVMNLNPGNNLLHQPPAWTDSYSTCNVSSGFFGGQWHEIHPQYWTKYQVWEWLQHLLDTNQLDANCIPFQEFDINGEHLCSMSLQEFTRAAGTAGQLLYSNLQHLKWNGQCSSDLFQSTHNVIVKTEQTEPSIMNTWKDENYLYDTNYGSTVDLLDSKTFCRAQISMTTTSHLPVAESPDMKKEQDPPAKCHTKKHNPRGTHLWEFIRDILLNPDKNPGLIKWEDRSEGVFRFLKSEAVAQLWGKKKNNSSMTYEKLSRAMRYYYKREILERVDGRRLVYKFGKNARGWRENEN
In short: as §1

[7] = biological target: T6, SPIC (Homo sapiens, UniProt Q8N5J4 1-248)
T6 sequence: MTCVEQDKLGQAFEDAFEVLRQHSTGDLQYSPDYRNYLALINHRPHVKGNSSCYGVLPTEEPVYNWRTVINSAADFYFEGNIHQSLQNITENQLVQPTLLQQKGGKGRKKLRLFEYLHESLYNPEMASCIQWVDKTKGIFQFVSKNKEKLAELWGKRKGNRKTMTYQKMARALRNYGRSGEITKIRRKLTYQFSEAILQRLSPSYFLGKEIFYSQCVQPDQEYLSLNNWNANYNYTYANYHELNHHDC
In short: as §1

[8] = biological target: ELF4 (Homo sapiens, UniProt Q99607 1-663)
In short: as §1

[9] = biological target: T7, ELK4 (Homo sapiens, UniProt P28324-2 1-405)
T7 sequence: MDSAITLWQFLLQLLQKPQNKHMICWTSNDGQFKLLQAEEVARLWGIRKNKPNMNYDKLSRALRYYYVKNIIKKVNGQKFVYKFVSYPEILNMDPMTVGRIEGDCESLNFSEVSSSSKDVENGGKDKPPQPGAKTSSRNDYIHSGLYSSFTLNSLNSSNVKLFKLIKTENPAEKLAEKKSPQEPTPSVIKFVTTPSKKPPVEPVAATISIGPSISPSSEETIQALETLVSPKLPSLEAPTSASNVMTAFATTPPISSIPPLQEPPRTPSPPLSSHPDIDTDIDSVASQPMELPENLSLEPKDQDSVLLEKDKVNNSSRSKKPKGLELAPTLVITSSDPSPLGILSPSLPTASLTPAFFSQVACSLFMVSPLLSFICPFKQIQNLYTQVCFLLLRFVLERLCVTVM
In short: as §1

[10] = biological target: ETV1 (Homo sapiens, UniProt P50549 1-477)
In short: as §1

[11] = biological target: ETV6 (Homo sapiens, UniProt P41212 1-452)
In short: as §1

ETV6, sequence (P41212 whole entry): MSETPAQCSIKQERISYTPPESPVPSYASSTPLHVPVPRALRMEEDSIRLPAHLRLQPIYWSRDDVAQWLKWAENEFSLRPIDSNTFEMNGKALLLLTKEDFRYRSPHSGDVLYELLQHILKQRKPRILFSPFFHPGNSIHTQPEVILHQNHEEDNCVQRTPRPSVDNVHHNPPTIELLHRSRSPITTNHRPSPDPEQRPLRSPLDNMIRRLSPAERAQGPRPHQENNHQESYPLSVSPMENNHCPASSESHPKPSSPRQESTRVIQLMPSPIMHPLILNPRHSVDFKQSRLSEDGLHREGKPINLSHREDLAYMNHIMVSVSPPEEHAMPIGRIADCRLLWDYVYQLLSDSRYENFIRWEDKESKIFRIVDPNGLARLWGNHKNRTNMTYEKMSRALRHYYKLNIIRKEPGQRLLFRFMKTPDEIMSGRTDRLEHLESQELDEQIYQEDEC
ELF1, sequence (P32519 whole entry): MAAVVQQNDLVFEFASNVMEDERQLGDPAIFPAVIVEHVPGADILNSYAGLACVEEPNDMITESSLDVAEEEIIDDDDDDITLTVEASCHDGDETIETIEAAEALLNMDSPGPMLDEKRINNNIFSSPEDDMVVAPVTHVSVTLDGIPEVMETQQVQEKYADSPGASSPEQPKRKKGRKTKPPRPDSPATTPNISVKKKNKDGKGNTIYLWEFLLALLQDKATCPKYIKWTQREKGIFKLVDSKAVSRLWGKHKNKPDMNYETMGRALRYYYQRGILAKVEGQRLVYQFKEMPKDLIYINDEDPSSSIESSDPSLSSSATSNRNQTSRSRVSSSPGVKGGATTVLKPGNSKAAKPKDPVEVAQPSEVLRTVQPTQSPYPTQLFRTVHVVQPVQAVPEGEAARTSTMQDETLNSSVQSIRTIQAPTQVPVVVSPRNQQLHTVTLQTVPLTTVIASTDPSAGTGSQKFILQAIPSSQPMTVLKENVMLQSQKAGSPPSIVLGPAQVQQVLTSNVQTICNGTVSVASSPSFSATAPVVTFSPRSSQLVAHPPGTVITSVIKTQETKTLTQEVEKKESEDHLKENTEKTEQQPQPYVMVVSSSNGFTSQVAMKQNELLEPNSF
ETV1, sequence (P50549 whole entry): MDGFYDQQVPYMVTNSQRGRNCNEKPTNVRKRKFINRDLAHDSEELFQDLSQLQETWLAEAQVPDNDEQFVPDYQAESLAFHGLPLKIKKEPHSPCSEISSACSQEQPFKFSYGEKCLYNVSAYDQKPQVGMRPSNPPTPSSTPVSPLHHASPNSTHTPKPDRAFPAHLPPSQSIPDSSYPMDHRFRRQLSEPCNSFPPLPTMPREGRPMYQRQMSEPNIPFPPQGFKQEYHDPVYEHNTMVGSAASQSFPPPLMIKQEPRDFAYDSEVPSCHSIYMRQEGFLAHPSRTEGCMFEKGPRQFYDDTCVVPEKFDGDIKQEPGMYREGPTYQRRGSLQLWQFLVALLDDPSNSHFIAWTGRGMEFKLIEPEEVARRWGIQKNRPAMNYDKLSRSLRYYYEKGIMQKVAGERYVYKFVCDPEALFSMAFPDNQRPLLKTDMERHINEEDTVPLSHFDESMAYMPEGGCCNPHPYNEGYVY
ELF4, sequence (Q99607 whole entry): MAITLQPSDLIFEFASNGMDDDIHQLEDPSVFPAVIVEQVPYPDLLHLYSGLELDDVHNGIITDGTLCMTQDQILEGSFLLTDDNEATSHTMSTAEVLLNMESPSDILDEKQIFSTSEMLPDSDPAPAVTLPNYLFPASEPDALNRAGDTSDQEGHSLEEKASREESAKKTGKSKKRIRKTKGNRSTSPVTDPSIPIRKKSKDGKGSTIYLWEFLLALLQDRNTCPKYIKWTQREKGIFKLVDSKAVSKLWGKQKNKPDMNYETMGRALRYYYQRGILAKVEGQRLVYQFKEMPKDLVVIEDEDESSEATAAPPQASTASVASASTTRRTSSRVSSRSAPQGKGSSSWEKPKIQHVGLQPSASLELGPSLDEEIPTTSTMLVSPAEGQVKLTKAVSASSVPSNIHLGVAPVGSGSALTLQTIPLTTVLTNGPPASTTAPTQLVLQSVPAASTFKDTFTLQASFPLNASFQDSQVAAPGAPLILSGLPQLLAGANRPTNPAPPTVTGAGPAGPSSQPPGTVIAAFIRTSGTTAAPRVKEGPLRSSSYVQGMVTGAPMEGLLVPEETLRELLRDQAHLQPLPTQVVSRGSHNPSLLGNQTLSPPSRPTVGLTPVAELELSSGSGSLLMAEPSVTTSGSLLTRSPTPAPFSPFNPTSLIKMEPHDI

Question: How did the binding signal [1] turn out when CGCAAC was run?
Answer: Its binding signal is 1.04 fold enrichment (6-mer frequency, TF over GST control).

Question: What about the binding signal [2] of the same sequence?
Answer: The binding signal was 1.08 fold enrichment (6-mer frequency, TF over GST control).

Question: What about the binding signal [3] of the same sequence?
Answer: The binding signal was 1.08 fold enrichment (6-mer frequency, TF over GST control).

Question: What about the binding signal [4] of the same sequence?
Answer: The binding signal was 1.03 fold enrichment (6-mer frequency, TF over GST control).

Question: And the binding signal [5]?
Answer: Its binding signal is 1.12 fold enrichment (6-mer frequency, TF over GST control).

Question: And the binding signal [6]?
Answer: Its binding signal is 1.01 fold enrichment (6-mer frequency, TF over GST control).

Question: What about the binding signal [7] of the same sequence?
Answer: Its binding signal is 1.08 fold enrichment (6-mer frequency, TF over GST control).

Question: And the binding signal [8]?
Answer: The binding signal was 1.06 fold enrichment (6-mer frequency, TF over GST control).

Question: And the binding signal [9]?
Answer: Its binding signal is 1 fold enrichment (6-mer frequency, TF over GST control).

Question: What about the binding signal [10] of the same sequence?
Answer: Its binding signal is 1.03 fold enrichment (6-mer frequency, TF over GST control).

Question: What about the binding signal [11] of the same sequence?
Answer: Its binding signal is 1.07 fold enrichment (6-mer frequency, TF over GST control).
